In all, about 13,000 compounds were measured (“IFI”: median about 4, highest 2% from about 17 on). The full list was thinned out, with the highest values kept by preference.

This passage reports IFI results from ChEMBL document CHEMBL1157539, “Thousands of chemical starting points for antimalarial lead identification” (Nature, 2010).

The nature of this assay: GSK_TCMDC: Inhibition Frequency Index (IFI). The number of non-kinase HTS assays where a compound showed > 50 % inhibition, expressed as a percentage of the number of such assays in which the compound was tested. Type of assay: functional.
The molecule `COc1ccc(NS(=O)(=O)c2cccc(C(=O)Nc3ccc(C(F)(F)F)cc3)c2)cc1N1CCN(CC(C)C)CC1` had an IFI of 2.84%.

In the case of `COc1ccccc1CN1CCC(CNC(=O)c2cc(-c3ccc(N(C)C)cc3)cs2)C1` (centres undefined), the IFI is 13.7%. Then `CCCNCc1ccc(-c2ccc(CN(CCOC)C(=O)CCC(=O)c3ccc(OC)c(F)c3)cc2)nc1`, with 0.7%. With `CC(C)Oc1ccc(CCCON2C(=N)N=C(N)NC2(C)C)cc1` the figure was 5.63%; with `CN1CCc2cc(NS(=O)(=O)c3ccc(-c4ccc(Cl)cc4)cc3)c(OCCCN3CCCCC3)cc2CC1`, 18.6%. Then `Cc1cc(N2CCCC2)nc(Nc2ccc(NC(=O)Nc3ccccc3)cc2)n1`, with 16.2%. The molecule `Cc1cccc2nc(-c3cccc(-c4cccc(NC(=O)Cc5c[nH]cn5)c4)c3)[nH]c12` displayed an IFI of 4.63%. Then `Cc1nc(-c2cccc(Nc3nccc(NCC(O)c4ccccc4)n3)c2)cs1` (centres undefined), with 24.1%.

In turn, `C#CCOc1ccc2ccccc2c1CNCCCCCCNCc1c(OCC#C)ccc2ccccc12` showed an IFI of 14.1%. `CCn1c(-c2nonc2N)nc2c(-c3cccc(NC(=O)Nc4ccc(C(F)(F)F)cc4)c3)ncc(OCCCN)c21` displayed an IFI of 19.1%. With `CCCCCCCN1CC[C@@H](CCCc2ccnc3ccc(OCCCCN/C(N)=N/O)cc23)[C@@H](CC)C1` the figure was 9.66%; with `COC(=O)c1cccc(CNCc2ccc(-c3ccc(-c4nc5cc(C(F)(F)F)ccc5[nH]4)s3)cc2)c1`, 11.5%; with `Cc1cc2nc(N/C(N)=N/C(=O)NC3CCCCC3)nc(C)c2cc1C`, 9.38%. With `Cc1cc(N[C@@H](Cc2ccccc2)C(=O)Nc2ccccc2)nc(NCC2CCCCC2)n1` the figure was 11.6%; with `O=C(Nc1ccc(Cl)cc1)NC1CCN(CCCCCNC(=O)C2CC2c2ccc(Cl)c(Cl)c2)CC1` (centres undefined), 10.2%. As to `O=[N+]([O-])c1ccc2nccnc2c1`, the IFI worked out at 1.44%. As for `COc1ccc2ncc(F)c(CCN3CC[C@@H](CNCc4nc5c(cc4C)SCC(=O)N5)C3)c2n1`, the IFI worked out at 5.83%. With `CCC(C)c1ccc(NC(=O)Nc2ccnc3ccccc23)cc1` (centres undefined) the figure was 10.2%; with `COc1ccc(CNCc2ccc(-c3cccc(-c4nc5cc(C(F)(F)F)ccc5[nH]4)c3)cc2)cc1`, 14.3%. As to `CCC(C)c1ccc(Nc2nc(C)cc(N(CC)CCCN3CCCCC3)n2)cc1` (centres undefined), the IFI is 19.5%.

`CC(=O)c1ccc(NC(=O)Nc2ccc3nccc(N4CCN(C)CC4)c3c2)cc1` displayed an IFI of 0%. As for `Fc1ccc2[nH]c(-c3cccc(-c4ccc(CNCCc5ccncc5)cc4)c3)nc2c1`, the IFI amounted to 9.71%.

As for `C[C@H](Cc1ccc(S(=O)(=O)c2ccc(C[C@@H](C)NC[C@H](O)c3cccc(Cl)c3)cc2)cc1)NC[C@H](O)c1cccc(Cl)c1`, the IFI came out at 22.7%. `Cc1cccc2nc(-c3ccc(-c4ccc(NC(=O)Nc5ccc(Cl)cc5)cc4)cc3)[nH]c12` showed an IFI of 4%. In turn, `CC(CNC(=O)[C@H]1CNCCN1C(=O)CCCc1ccccc1)c1ccccc1` (some centres undefined) returned an IFI of 2.84%. Then `Oc1ccc(CCNc2nc(NCc3ccc4cc(Cl)ccc4c3)nc(N3CCNCC3)n2)cc1`, with 17.2%. The molecule `COc1ccc(CNC2Cc3ccccc3C2)cc1-c1ccc(OC)c(S(=O)(=O)NCCN2CCCC2)c1` returned an IFI of 7.69%. Then `N=C1N=C(N)NCN1OCc1ccc(Cl)c(Cl)c1`, with 0.72%; and `CCCCCCCc1c(C)nc2cc(OC)ccc2c1O`, with 0%; and `CCN(CC)CCOc1ccc(N(Cc2ccc(C(C)(C)C)cc2)C(=O)c2ccc(Cc3ccccc3)cc2)cc1OC`, with 5.84%. Then `CCCCCCOc1ccc(C(=O)NCCCC2CCCN(CCCCCNC(=O)C=Cc3ccc(Cl)c(Cl)c3)C2)cc1` (centres undefined), with 6.87%. With `CCc1c(CCNCCCCCCNCCc2ccc(OC)c(OC)c2CC)ccc(OC)c1OC` the figure was 6.47%. The molecule `Cc1cc(N[C@@H](Cc2ccccc2)C(=O)NCCOc2ccccc2)nc(NCCc2cccs2)n1` returned an IFI of 11.6%.

`O=c1c(NCCCN(Cc2ccc(F)cc2)c2ccccn2)c(NCc2ccncc2)c1=O`: the IFI came out at 0.7%.

As for `Cc1cc(=NN=Cc2ccc(F)cc2)c2cc(F)ccc2[nH]1`, the IFI was 2.86%. Then `Cc1cc(NC2CCN(Cc3ccccc3)CC2)nc(NCCCCc2ccccc2)n1`, with 10.6%; and `C#Cc1cccc(NC(=O)[C@H](CC2CCCCC2)Nc2ccc(C#N)c3ccccc23)c1`, with 3.77%; and `O=c1[nH]ccc2nc(N[C@@H]3CCNC3)nc(Nc3cc(Cl)cc(Cl)c3)c12`, with 16.7%.

Take `CN1CCN(c2ccc(Nc3nccc(-c4c(-c5cccc(NC(=O)c6c(F)cccc6F)c5)nn5ccccc45)n3)cc2)CC1`: the IFI came to 9.35%.

Molecule `CC(Cc1ccc(COc2ccc(CC(CO)NCCc3cccc(Cl)c3)cc2)cc1)NCCc1cccc(Cl)c1` (centres undefined) came in with an IFI of 16.6%. Then `CCCc1cc(OCCCOc2ccccc2)ccc1OCCCON1C(=N)N=C(N)NC1(C)C`, with 21.1%; and `O=C(N[C@H]1CCN(CCc2ccc(O[C@H]3CCNC3)c(F)c2)C1)c1ccc(Cl)c(Cl)c1`, with 6%; and `COc1ccccc1-c1cccc(-c2cccc(NC(=O)c3ccc([N+](=O)[O-])o3)c2)n1`, with 11.9%. For the molecule `Cc1cc(=NN=Cc2ccccc2F)c2cc(F)ccc2[nH]1`, the IFI is 0%.

Molecule `CCCCOc1ccc(C(=O)C(CCC(CNC(C)(C)C)C(=O)c2ccc(OCCCC)cc2)CNC(C)(C)C)cc1` (centres undefined) yielded an IFI of 25.4%. With `CCCC(C(=O)OCCNC)(c1ccccc1)c1ccccc1` the figure was 3.6%; with `CCOC(=O)c1nc(-c2cccnc2)[nH]c1NC(=S)NCc1ccccc1`, 3.15%. With `Nc1nc(N)c2c(ccc3c2ccn3Cc2ccc3c(c2)OCO3)n1` the figure was 6.67%; with `CC(=O)Nc1ccc(C(=O)Nc2cccc(-c3cccc(-c4nc5cc(C(F)(F)F)ccc5[nH]4)c3)c2)cn1`, 3.7%. Then `COc1ccc2nccc(N3CCN(CCNCc4ccc5c(n4)NC(=O)CO5)CC3)c2c1`, with 3.73%; and `CC1(C)NC(N)=NC(=N)N1OCCCCOc1ccccc1`, with 2.17%; and `CC(CN(C)C)C(=O)Nc1cccc(-c2cccc(-c3nc4ccccc4[nH]3)c2)c1` (centres undefined), with 5.41%.

With `NC1=NC2(CCCCC2)N(OCCCCCCC2CCCCC2)C(N)=N1`, the IFI was 27.6%. Then `CN1CCN(c2nsc3ccc(-c4ccc(OCCN5CCCC5)cc4)cc23)CC1`, with 12.2%. As for `Cn1ncc2ccc(Nc3nccc(-c4ccc5c(c4)c(N)nn5C)n3)cc21`, the IFI was determined as 17.8%. Then `CN(C)CCCNc1ncnc2c1[nH]c1ccc(F)cc12`, with 2.14%; and `Cc1cccc2nc(-c3cccc(-c4cccc(CN5CCCC5CN)c4)c3)[nH]c12` (centres undefined), with 4.95%; and `COc1c(Br)cc(Br)cc1-c1ccc(CN2CC3CCC2CC3)[nH]1`, with 21.1%. Molecule `CCC(C)c1ccc(NC(=O)c2ccc(S(=O)(=O)Nc3ccc(OC)c(N4CCN(CC5CC5)CC4)c3)cc2)cc1` (centres undefined) displayed an IFI of 13.6%. The molecule `COc1cccc(OC)c1CN1CCC(N(C)CCCCCCCCN2CCC(OC(=O)Nc3ccccc3-c3ccccc3)CC2)CC1` showed an IFI of 13.1%. With `Cc1[nH]c(C)c(-c2csc3ccccc23)c(=O)c1Cl` the figure was 0%; with `CN(C)/C(=N/C(=N)Nc1ccc(Cl)cc1)NCCCCCCN/C(=N\C(=N)Nc1ccc(Cl)cc1)N(C)C`, 8.89%; with `c1ccc2[nH]c(-c3ccc(-c4ccc(CNCC5CCCO5)cc4)s3)nc2c1` (centres undefined), 6.86%. Then `C[C@H](Cc1ccc(C[C@@H](C)NC[C@H](O)c2cccc(Cl)c2)cc1)NC[C@H](O)COc1ccccc1`, with 7.91%.

`Cc1cc(-c2cccc(CNC3CCN(C)CC3)c2)ccc1S(=O)(=O)NC1CCC1` showed an IFI of 7.48%. Then `Nc1cccc(CNCc2cccc(-c3ccc(-c4nc5ccccc5[nH]4)cc3)c2)c1`, with 3.81%; and `Cc1cc(=O)c(-c2ccc(Oc3cccc(OC(F)(F)F)c3)cc2)c(C)[nH]1`, with 3.76%; and `CCOc1c(CCNCCCCNCCc2ccc3ccccc3c2OCC)ccc2ccccc12`, with 18.4%. With `Ic1cc(CNC2CCCCC2)ccc1OCc1cccc(COc2ccc(CNC3CCCCC3)cc2I)c1`, the IFI amounted to 10.1%. As to `Cc1ccc(NC(=O)c2cc(S(=O)(=O)NC(C)(C)C)ccc2C)nc1`, the IFI worked out at 0%. With `CC(=O)c1ccc2nc[nH]c(=O)c2c1` the figure was 26.1%; with `CCN(CC)CCOc1ccc(NC(=O)c2oc3ccccc3c2C=Cc2ccccc2)cc1`, 18.5%; with `C[C@H](Cc1ccc(Oc2ccc(C[C@@H](C)NC[C@H](O)c3cccc(Cl)c3)cc2)cc1)NC[C@H](O)c1cccc(Cl)c1`, 20.8%.

`N=C(/N=C(/NCCCCCCN/C(=N\C(=N)Nc1ccc(Cl)cc1)N1CCOCC1)N1CCOCC1)Nc1ccc(Cl)cc1` returned an IFI of 6.72%.

`CC(C)(C(=O)Nc1ccc(C2CCC(NCC3CC3)CC2)c(Cl)c1)c1cccc(OC(F)F)c1` (centres undefined) came in with an IFI of 23.4%. Molecule `OC(CNc1ccnc(Nc2cccc(Cl)c2)n1)c1cccc(C(F)(F)F)c1` (centres undefined) returned an IFI of 13.3%. Then `COc1ccc(CNCCCCCCNCc2ccc(OC)c3ccccc23)c2ccccc12`, with 8.21%; and `O=C(NC1CCC(N2CCN(c3cccc(C(F)(F)F)c3)CC2)CC1)c1cc2ccccc2[nH]1` (centres undefined), with 17.6%; and `CC(C)(C)c1ccc(CN2CCC(NC(=O)c3ccc(-c4cccc(F)c4)s3)CC2)cc1`, with 12.5%.

For `COc1ccc2cc(-c3nc(-c4c(Cl)cccc4Cl)[nH]c3-c3ccnc(NCCC4CCCN4C)c3)ccc2c1` (centres undefined), the IFI turned out to be 11.3%. Then `C=CCOC(=O)N1CCC(CNCc2ccc(-c3cccc(-c4nc5cc(F)ccc5[nH]4)c3)cc2)C1` (centres undefined), with 2.91%; and `CN(C)CCCOc1ccc(CCNCc2cccc(Oc3ccc(Cl)cc3)c2)cc1`, with 7.97%; and `Cc1cccc2nc(-c3cccc(-c4ccc(NC(=O)C(C)CN(C)C)cc4)c3)[nH]c12` (centres undefined), with 5.45%. With `COc1cc(C)nc2ccc(NC(=O)Nc3ccc([N+](=O)[O-])cc3C)cc12` the figure was 3.01%; with `CCCCCCCN1CC[C@@H](CCCc2ccnc3ccc(OCCCCNC(N)=O)cc23)[C@@H](CC)C1`, 8.76%; with `CCn1c(-c2nonc2N)nc2c(Cl)ncc(O[C@H](CCN)c3ccccc3F)c21`, 23.1%.

In turn, `O=C(Nc1ccc([N+](=O)[O-])cc1Cl)c1cc(Br)cc(Cc2ccccc2)c1O` showed an IFI of 16.2%. Then `C[C@H](Cc1ccc(OCCCCOc2ccc(C[C@@H](C)NC[C@H](O)c3cccc(Cl)c3)cc2)cc1)NC[C@H](O)c1cccc(Cl)c1`, with 11.6%; and `Nc1nccc2ccc(-c3cccc(O)c3)cc12`, with 7.14%.
